Rows were chosen to be rich in hits. Some 22% of all compounds tested hit in one or more screens of this group.
CHX counter: counter-screen hit for Shiga toxin inhibitors, cycloheximide; AID 2314; cell reporter, cycloheximide protein synthesis inhibition counterscreen; hit rate 12% among 300,000; max response, %; in the data active = max response mostly above about 13%, no sharp cut-off; inactive = mostly below about 14%; note: read at 38.3 µM for the half of the compounds with a filed dose; 0% is about no effect
LmPK inh: LmPK (Leishmania mexicana) enzyme inhibition; Potency, µM (highest dose often 57.5 µM), without a hit: top-dose activity change, negative = inhibition, usual class: inhibitors; purified LmPK, Kinase-Glo ATP luminescence, 1 h; hit rate 0.37% among 290,000; Q27686; note: potency is the fitted concentration of half-maximal effect; % is set by controls: 0 for no effect and ±100 for the full control effect
Target sequence (Q27686 whole entry, looked up): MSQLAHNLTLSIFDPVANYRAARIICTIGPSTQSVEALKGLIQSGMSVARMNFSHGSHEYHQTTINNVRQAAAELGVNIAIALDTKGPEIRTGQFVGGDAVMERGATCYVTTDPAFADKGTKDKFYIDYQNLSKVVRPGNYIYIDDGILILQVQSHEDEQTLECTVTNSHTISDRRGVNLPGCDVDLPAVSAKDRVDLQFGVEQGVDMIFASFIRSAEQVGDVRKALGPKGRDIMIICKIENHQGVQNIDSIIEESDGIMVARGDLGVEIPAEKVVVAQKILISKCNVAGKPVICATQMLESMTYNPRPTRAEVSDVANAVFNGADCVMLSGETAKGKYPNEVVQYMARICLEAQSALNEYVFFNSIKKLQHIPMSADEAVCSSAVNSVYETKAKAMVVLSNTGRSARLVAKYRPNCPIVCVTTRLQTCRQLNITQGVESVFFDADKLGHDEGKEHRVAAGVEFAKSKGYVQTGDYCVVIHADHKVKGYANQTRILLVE
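ATP generated from ADP (0.1 mM) and PEP (0.5 mM) by 0.1 nM LmPK over 1 h at room temperature (pH 7.2 imidazole buffer) was detected by coupled luciferase luminescence. Values were normalized to uninhibited and no-enzyme wells.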
Pf growth 48h: inhibits P. falciparum growth in the first generation, 48 h; P. falciparum luciferase growth in erythrocytes, 48 h; Potency, µM (titrated, usually from 28.7 µM), for inactives: at the highest dose activity change, negative = inhibition, most hits filed as inhibitors; hit rate 5.9% among 310,000; AID 504832; note: potency is the fitted concentration of half-maximal effect; % is set by controls: 0 for no effect and ±100 for the full control effect
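First compound was added to culture medium, then infected red cells at 0.1% parasitemia and 2% hematocrit (final). After incubation at 37 C under 5% CO2, luciferase detection reagent was dispensed and light output recorded.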
Pf growth 96h: P. falciparum growth inhibition at 96 hour, primary screen for plastid delayed-death inhibitors | P. falciparum luciferase reporter growth, 96 h | Potency, µM (series often up to 28.7 µM), for the others: top-dose activity change, negative = inhibition, actives largely listed as inhibitors | hit rate 6.9% among 320,000 | AID 504834; note: potency is the fitted concentration of half-maximal effect; % is set by controls: 0 for no effect and ±100 for the full control effect
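Cell-based qHTS: luciferase-tagged P. falciparum in erythrocytes (2% hematocrit, 0.05% parasitemia final) incubated with compounds for 96 hours, 37 C, 5% CO2; luciferase detection reagent then added and luminescence measured.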
Shiga inhibitor: Shiga toxin inhibition; Vero cells, Shiga toxin protein synthesis inhibition reporter; inhibition, % at 38.7 µM; hit rate 9.2% among 290,000; AID 2315; in the data active = inhibition mostly above about 28%, no sharp cut-off; inactive = mostly below about 43%; note: 0% is about no effect
Active calls of the source: *; i = inactive; ? = inconclusive; · = not tested or not shown; + = active, no number; [ ] = remark or other dose. Unless noted, calls come from the whole dose curve; as a rule, active = well fitted inhibition curve with a large enough effect; inconclusive = small, poorly fitted or top-dose-only effect, or another doubt; inactive = no such curve, though single readings can be large or run the other way.

SMILES	CHX counter	LmPK inh	Pf growth 48h	Pf growth 96h	Shiga inhibitor
CCN(CC)S(=O)(=O)c1cc(C(=O)OCC(=O)Nc2ccc(-c3nc4ccc(C)cc4s3)cc2)ccc1F	63.1*	2.2%	177.5%	198.4%	92.4*
Cc1c(Br)c([N+](=O)[O-])nn1CC(=O)NCCc1c[nH]c2ccccc12	2.3	-8.8%	-24.0%	8.8%	-8.7
CCOc1ccc(C2C(C(=O)c3ccc(C)o3)=C(O)C(=O)N2c2nc(C)c(C(=O)OC)s2)cc1 (stereo not drawn)	26.4*	4.8%	48.9%	30.2%	47.5*
O=C(O)c1ccc(-c2ccc3cc(C45CC6CC(CC(C6)C4)C5)c(O)cc3c2)cc1	44.6*	·	·	·	28.4*
COc1ccc(/C=C/C(=O)OCC(=O)Nc2cc(C(F)(F)F)ccc2Cl)cc1	-3.4	1.0%	21.1%	14.4%	-1.2
CC(=O)c1sc(-c2ccccc2)cc1NS(=O)(=O)c1ccccc1	3.2	6.4%	6.8%	0.9%	10.0
O=C(CCCN1C(=O)CCC1=O)Nc1ccc2c(c1)OCCO2	21.9*	-2.6%	37.8%	-0.1%	91.7*
Cc1ccccc1OCC(=O)NS(=O)(=O)c1ccc(Cl)cc1	-3.5	-3.3%	-9.9%	5.22µM*	-3.6
Cc1ccccc1CSCC(Nc1ccc(C(=O)O)cc1[N+](=O)[O-])C(=O)O (stereo not drawn)	-3.3	2.9%	-12.8%	·	32.4
CC(C)N1CCC(N2CCN(CCCn3cccn3)CC2CCO)CC1 (stereo not drawn)	-1.8	3.5%	18.8%	6.7%	-1.9
CCN(CC)C(=O)C(=O)Nc1ccc(OCc2ccccc2)cc1	13.8*	-4.0%	8.6%	?	22.7
c1ccc(-c2nnc(CSc3ccc4c(c3)OCCO4)o2)cc1	18.9*	2.1%	-9.8%	14.4%	28.5*
CN(CC(=O)Nc1ccc(OC(F)(F)F)cc1)C(=O)Cc1c(Cl)cccc1Cl	4.1	0.5%	?	?	9.7
CCOC(=O)c1oc2ccc(CNCCO)c(Cl)c2c1C	40.2*	-4.3%	58.1%	?	82.0*
O=C(CCc1ccccc1)c1c(O)cc(O)cc1O	+	-4.7%	14.0%	-9.9%	5.9
COc1ccc(-c2[nH]ncc2/C=N\NC(=O)c2ccc(C(C)(C)C)cc2)cc1OC	21.3*	-2.3%	16.0%	?	76.0*
Cc1cc(NC(=O)COc2cccc(C)c2C)no1	27.6*	-0.2%	65.3%	1.7%	59.7*
CC(=O)OCC1=C[C@H]2[C@@H]3C(C)(C)[C@]3(OC(C)=O)C[C@@H](C)[C@]2(O)[C@@H]2C=C(C)C(=O)[C@@]2(O)C1	11.2	·	·	·	-3.0
CC1(C(=O)N2CC3(CC(c4cccc(NC(=O)COc5ccc(Cl)cc5)c4)=NO3)C[C@@H]2C(N)=O)CC1 (stereo partly drawn)	-2.3	4.9%	13.1µM*	?	-7.2
Nc1nnnn1/N=C/c1ccccn1	-1.0	-4.2%	27.4%	6.57µM*	-12.4
Cc1ccc(-n2cc(CNC(C)Cc3cnccn3)c(-c3cccc(C)c3)n2)cc1 (stereo not drawn)	0.8	0.8%	3.29µM*	20.9%	-7.8
COc1cccc(CNC(=O)CSc2ccc(-c3ccco3)nn2)c1	-1.6	-1.8%	-3.8%	1.8%	21.5
Brc1ccc2nc(N3CCN(c4ccccc4)CC3)sc2c1	47.4*	1.3%[11.5 µM]	229.5%	259.8%	155.7*
O=C(CSc1nccc(=O)[nH]1)c1ccco1	-1.8	0.8%	11.6%	18.3%	2.1
Cn1c(-c2ccccc2O)cc2ccccc21	5.5	4.5%	3.7µM*	5.22µM*	32.7
SMILES	CHX counter	LmPK inh	Pf growth 48h	Pf growth 96h	Shiga inhibitor
O=C(c1ccc(Cl)cc1)C1CCCN(Cc2cccn2-c2cccnc2)C1 (stereo not drawn)	-1.7	9.7%	24.0%	1.2%	-3.0
Cc1ccc2c(COC(=O)CNC(=O)c3ccccc3)cc(=O)oc2c1	35.7*	1.1%	41.2%	48.0%	28.2
c1csc(-c2nc(N3CCCCC3)no2)c1	37.3*	-15.6%	189.3%	193.1%	82.4*
CCOC(=O)CC(NC(=O)Cn1nnc(-c2ccccc2)n1)c1ccc(OC)cc1 (stereo not drawn)	24.7*	-2.0%	-7.1%	-2.3%	12.8
Cc1ccccc1C(=O)NC(=S)Nc1ccc(N2CCOCC2)cc1	11.3*	9.9%	14.8%	-4.2%	6.1
COc1ccc(NC(=O)CSc2nnc(NC(=O)c3ccc(S(=O)(=O)N4CCOCC4)cc3)s2)cc1	-3.0	-1.3%	12.6%	1.3%	-4.2
O=C1c2cccnc2C(Nc2ccc(Br)cc2Br)N1Cc1cccs1 (stereo not drawn)	3.3	2.3%	?	6.57µM*	-7.3
CCN(CCCNC(=O)Cn1ncc2c([nH]c3ccc(C)cc32)c1=O)Cc1ccccc1	-3.2	-5.7%	-11.9%	35.9%	-2.1
Cc1sc2ncnc(SCC(=O)N3c4ccccc4Sc4ccc(Cl)cc43)c2c1C	-3.4	3.2%	-9.9%	-19.1%	-13.6
O=C(CN(Cc1ccccc1Cl)C(=O)c1ccc(CN2CCOCC2)o1)NCC1CCCO1 (stereo not drawn)	-4.4	-0.9%	-2.8%	?	-15.5
O=C1c2ccccc2C(=O)N1Cc1ccco1	-2.9	-9.3%	12.2%	?	-12.4
O=C1/C(=C/c2ccccc2)NC(=S)N1C(c1ccccc1)c1ccccc1	-2.4	1.4%	11.7µM*	·	-2.1
CCn1c(SCCN2CCOCC2)nc2c1c(=O)n(C)c(=O)n2C	1.4	-2.3%	-6.5%	?	·
CCc1ccc(N/C(SCc2ccccc2C)=C(/C#N)C(=O)NCc2ccco2)cc1	15.1*	1.5%	13.1µM*	12.7%	24.2
CCOC(=O)c1ccc(NC(=O)CN2C(=O)C(C)SC(C)C2=O)cc1 (stereo not drawn)	10.8	1.7%	38.2%	456.4%	10.3
Cc1cc(C)nc(S/C=C/C(=O)c2ccccc2F)n1	54.4*	-1.2%	133.8%	84.2%	119.2*
CSc1nc2ccccc2n1CC(=O)Nc1c(C)cccc1C	-0.6	5.2%	1.5%	7.38µM*	-10.2
CN(c1ccccc1)C1CCCCC1NS(=O)(=O)c1ccc(Cl)cc1 (stereo not drawn)	0.5	3.3%	6.57µM*	?	-7.4
CN(C(=O)CC1C(=O)NCCN1Cc1ccc(F)c(F)c1)C1CCOCC1 (stereo not drawn)	-0.7	1.5%	42.5%	?	9.6
Cc1cccc(N(CC(=O)NCC2CCCO2)C(=O)CNS(=O)(=O)c2ccc(Cl)cc2)c1 (stereo not drawn)	-8.1	-2.4%	-2.0%	?	-11.3
Cn1c(SCc2nc3ccccc3n2CCO)nc2ccccc21	-4.9	0.1%	-8.2%	?	-11.4
Cc1ccc(-c2nc3ccccc3n3nnnc23)cc1	15.0	-5.7%	111.5%	349.4%	35.5
COc1cc(NC(=S)N2CCN(S(=O)(=O)c3ccccc3)CC2)cc(OC)c1	9.2	-5.0%	?	4.4%	-10.8
CC(=O)Nc1ccc(S(=O)(=O)Nc2nc3cc4c(cc3nc2Cl)OCCO4)cc1	0.9	-3.9%	-3.3%	18.2%	9.1
c1ccc(C2COC(c3cccs3)=N2)cc1 (stereo not drawn)	23.2*	3.0%	-0.2%	23.7%	39.0
CCCCn1c(N)c(N(CCOC)C(=O)c2ccc(-n3c(C)ccc3C)cc2)c(=O)[nH]c1=O	·	·	?	-6.5%	·
COc1ccc(S(=O)(=O)N(CC(=O)NCc2ccncc2)c2ccc(C)cc2)cc1OC	-2.2	-0.4%	-21.5%	?	-8.6
CCCOc1ccc(C2CC(=O)Nc3cc(OC)c(OC)cc32)cc1 (stereo not drawn)	-3.9	-1.2%	-8.5%	?	-13.5
O=C(Cn1cccc1C(=O)c1ccccc1)NCc1cccc(Cl)c1	32.5*	-0.7%	44.4%	13.1µM*	53.5*

Screens: PubChem, National Center for Advancing Translational Sciences (NCATS)
